Among the data in PubChem BioAssay (NCI) are growth values, retold here.

The panel holds about 83,000 compounds, 20% with a hit somewhere; the sample as a whole holds those more often.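 Cells were grown in 96-well plates and exposed to the test compound at a single concentration for 48 hours; results are reported as percent growth, with values below 10 considered active.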 Unmarked numbers belong to inactive results. Calls of active or inactive are those of the source.

This assay deals with HCT-15 colon. Kind of assay: NCI-60 one-dose screen, 48 h (100 = growth as untreated, 0 = no growth, -100 = all killed). The following applies: 10 µM unless noted.
On to `Cc1ccc(NC(=O)c2ccc(CN3CCN(C)CC3)cc2)cc1Oc1ccc(-c2[nH]nc3ncnc(N)c23)cc1`, for which the growth was 99.4%.

On to `CCCn1cnc2c(c1=N)C(c1ccc(Cl)cc1)c1sc3c(C)cccc3c1O2` (stereo unspecified), for which the growth was 13%.

As for `C=C(C=O)[C@@H]1CC[C@]2(C)[C@H](CC=C3[C@H]4[C@@H](C)[C@H](C)CC[C@]4(C(=O)OC)CC[C@]32C)[C@@]1(C)CCC#N`, the growth was -55% (active).

For `NC(N)=Nc1ccc(Oc2cccc(NC(N)=Nc3ccc(I)cc3F)c2)cn1`, the growth is 87.4%.

`Cc1occc1-c1nc2s/c(=C/c3ccc(-c4cc(C(F)(F)F)ccc4Cl)o3)c(=O)n2n1`: the growth was 104%.

For the compound `C[C@H]1c2[nH]c3ccccc3c2C[C@H]2C(=O)N(CCCCCCC(=O)NO)CC(=O)N21`, the growth is 99.3%.

As to `COc1ccc(-c2cc(-c3ccc(Cl)cc3)c(C#N)c(=O)n2Cc2ccc(C(=O)O)cc2)cc1`, the growth is 79%.

Take `O=C1[C@H]2Cc3c([nH]c4ccccc34)[C@@H](c3ccc(Cl)cc3)N2C(=O)CN1C1CCN(Cc2ccccc2)CC1`: the growth was 23.7%.

For `COc1cc(-c2nn(C(C)(C)C)cc2-c2ccnc(NCCCNS(=O)(=O)c3ccc(C)cc3)n2)ccc1Cl`, the growth is 80.5%.

Regarding `CCCCNNC(=O)c1ccc(-c2cccc(F)c2F)cc1`, the growth was 55.1%.

Take `CC1(C)CC[C@]2(C(=O)N3CCOCC3)CC[C@]3(C)C(=CC[C@@H]4[C@@]5(C)C/C(=C/c6ccccn6)C(=O)C(C)(C)[C@@H]5CC[C@]43C)[C@@H]2C1`: the growth is 52.1%.
